Source: PubChem (National Center for Advancing Translational Sciences (NCATS))
Sampled rows, rich in hits. Any-hit rate of the full collection: about 6.2%.
RORgamma inh – ROR gamma (mouse) transcription inhibition | P51450 | Drosophila S2 Gal4-RORgamma UAS-luciferase reporter, 20 h | Potency, µM (highest dose often 53.6 µM), inactives show at the top dose activity change, negative = inhibition, usual class: inhibitors | actives 5.4% (n = 310,000) | AID 2551; further: nearly all actives have a fitted effect of over 60% in size
Target sequence (P51450 whole entry, looked up, the tested form may be a part): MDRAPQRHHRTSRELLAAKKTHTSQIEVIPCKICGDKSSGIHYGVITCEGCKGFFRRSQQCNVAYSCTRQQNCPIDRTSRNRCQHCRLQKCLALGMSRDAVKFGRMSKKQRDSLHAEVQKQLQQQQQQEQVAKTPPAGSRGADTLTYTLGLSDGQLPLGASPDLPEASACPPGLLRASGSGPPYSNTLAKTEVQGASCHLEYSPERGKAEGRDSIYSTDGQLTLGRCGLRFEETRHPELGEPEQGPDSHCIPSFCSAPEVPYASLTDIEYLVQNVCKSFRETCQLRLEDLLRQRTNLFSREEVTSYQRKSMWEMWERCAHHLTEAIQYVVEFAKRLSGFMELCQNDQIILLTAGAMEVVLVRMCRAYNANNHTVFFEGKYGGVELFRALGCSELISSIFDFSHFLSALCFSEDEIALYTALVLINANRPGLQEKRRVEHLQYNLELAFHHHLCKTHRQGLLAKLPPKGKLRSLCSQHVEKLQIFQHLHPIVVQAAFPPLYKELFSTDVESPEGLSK
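Luminescence from a UAS-regulated Photinus luciferase reporter in stably transfected Drosophila Schneider cells is measured; decreased signal marks ROR gamma inhibition. Fusion expression is induced by 700 uM copper sulfate for 20 hr.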
Gal4-VP16 FLuc – inhibits Gal4-VP16 luciferase reporter, ROR gamma counter-screen; Potency, µM (titrated, usually from 53.6 µM), without a hit: top-dose activity, negative = inhibition, hits mostly inhibitors; actives 3.5% (n = 310,000); Drosophila S2 Gal4-VP16 UAS-luciferase, luminescence, 20 h; AID 2546;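 further: Gal4-VP16 expression switched on by copper sulfate through the metallothionein promoter; nearly all actives have a fitted effect of over 50% in size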
KinaseGlo FLuc – counter-screen: inhibitors of Kinase-Glo firefly luciferase. Q27757. Kinase-Glo luciferase, ATP luminescence, 8 min. Potency, µM (top dose mostly 38.3 µM), for inactives: top-dose activity change, negative = inhibition, most hits filed as inhibitors. actives 0.28% (n = 200,000); further: nearly all actives have a fitted effect of over 60% in size
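Inhibition of Kinase-Glo luciferase light generation was assessed at 10 uM ATP in pH 7.2 imidazole buffer, with luminescence measured after eight minutes at ambient temperature.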
An asterisk follows results filed as active; [ ] = remark or other dose. The call rests on the fitted dose curve; in most records, active means well fitted curve in the direction sought with a large enough effect; inconclusive means small, poorly fitted or top-dose-only effect, or another doubt; inactive means no such curve, though single readings can be large; an effect the other way counts as inactive or inconclusive. On the % scale 0 is the no-effect control and ±100 the full control effect; potency means the concentration at half of the fitted maximal effect.

Screening CC(C)C[C@H](NC(=O)N1CCn2c1nc1ccccc12)C(=O)N[C@@H](C(=O)O)c1ccccc1 returned RORgamma inh 0% and Gal4-VP16 FLuc 3%.
`COc1ccccc1NC(=S)NC(=O)C1CC1` gave RORgamma inh 13µM*, Gal4-VP16 FLuc inconclusive and KinaseGlo FLuc -4%.
For O=C(Nc1nnc2n1CCS2)c1ccc(Br)o1 the results were RORgamma inh 3.5µM* and Gal4-VP16 FLuc 7.1µM*.
Screening Cc1nc2ccccc2n1CCc1ccccc1 returned RORgamma inh 11µM*, Gal4-VP16 FLuc -4% and KinaseGlo FLuc -1%.
Cc1ccc(S(=O)(=O)NC(=O)N(CCC#N)Cc2ccccc2)cc1 was read as RORgamma inh 1% and Gal4-VP16 FLuc -8%.
Screening CSc1nnc(-c2cccc(C)c2)n1N returned RORgamma inh 7%, Gal4-VP16 FLuc -5% and KinaseGlo FLuc -2%.
CCSc1nnc(NC(=O)CSc2nccn2-c2cc(C)cc(C)c2)s1 was read as RORgamma inh 14µM* and Gal4-VP16 FLuc inconclusive.
Cc1ccc2cc(/C=N/NC(=O)c3ccccc3[N+](=O)[O-])c(Cl)nc2c1 was read as RORgamma inh -16% and Gal4-VP16 FLuc -10%.
For CN(C)NC(=S)Nc1ccc(Cl)cc1 the results were RORgamma inh inconclusive, Gal4-VP16 FLuc 2.2µM* and KinaseGlo FLuc -1%.
For Cc1cccc(C)c1NC(=O)CN(C)S(=O)(=O)c1ccc(-c2ccc(=O)[nH]n2)s1 the results were RORgamma inh -22% and Gal4-VP16 FLuc 8%.
Screening COc1cc(C(=O)OCC(=O)Nc2c(F)c(F)c(F)c(F)c2F)cc(OC)c1OC returned RORgamma inh 1%, Gal4-VP16 FLuc 0% and KinaseGlo FLuc 1%.
`O=C(C1=C(c2ccccc2)C(=O)c2ccccc2C1=O)c1ccccc1` gave RORgamma inh 11µM*, Gal4-VP16 FLuc 11µM* and KinaseGlo FLuc 3%.
O=CN1CCN(C(=O)c2ccc([N+](=O)[O-])cc2)CC1 was read as RORgamma inh -7%, Gal4-VP16 FLuc -10% and KinaseGlo FLuc -2%.
For COC(=O)C1=C(C)N(C)C(=O)NC1c1ccc(O)c(OC)c1 (stereo unspecified) the results were RORgamma inh inconclusive, Gal4-VP16 FLuc -16% and KinaseGlo FLuc -1%.
`CC(C)[C@H](NC(=O)c1c(F)cccc1F)C(=O)N1CCN(c2ccc(F)cc2)CC1` gave RORgamma inh 0% and Gal4-VP16 FLuc 11%.
Screening Cc1nnc(N2C(=O)c3cccc4c([N+](=O)[O-])ccc(c34)C2=O)s1 returned RORgamma inh 4µM* and Gal4-VP16 FLuc 3.2µM*.
CCOc1ccc(S(=O)(=O)Nc2cccc(OC)c2)cc1 was read as RORgamma inh -31%, Gal4-VP16 FLuc 18µM* and KinaseGlo FLuc 5%.
Screening N/C(=N\OC(=O)CCn1cccc(C(F)(F)F)c1=O)c1ccc(Cl)cc1 returned RORgamma inh 7% and Gal4-VP16 FLuc 0%.
`CCc1ccc(S(=O)(=O)/N=C2/C=C(Sc3ncn[nH]3)C(=O)c3ccccc32)cc1` gave RORgamma inh 13µM*, Gal4-VP16 FLuc 6.3µM* and KinaseGlo FLuc 0%.
`Cc1ccc2ccc(C(Nc3ccccn3)c3ccccc3)c(O)c2n1` (stereo unspecified) gave RORgamma inh 5µM*, Gal4-VP16 FLuc 4.5µM* and KinaseGlo FLuc -2%.
`O=C(O)Cc1c(Cl)ccc(Cl)c1Cl` gave RORgamma inh -8% and Gal4-VP16 FLuc -10%.
Screening C[C@@H]1OC(O[C@H]2[C@H](Oc3cc(O)c4c(=O)c(O)c(-c5ccc(O)cc5)oc4c3)O[C@H](CO)[C@@H](O)[C@@H]2O)[C@H](O)[C@H](O)[C@H]1O (stereo partly specified) returned RORgamma inh 10% and Gal4-VP16 FLuc -4%.
`COc1ccc(CCNC(=O)C2CCN(c3ccc(N4CCOCC4)nn3)CC2)c(OC)c1` gave RORgamma inh -4%, Gal4-VP16 FLuc 4% and KinaseGlo FLuc -4%.
For Fc1c(F)c(F)c(/C=N/NC(=S)Nc2cccnc2)c(F)c1F the results were RORgamma inh 2.5µM*, Gal4-VP16 FLuc 3.5µM* and KinaseGlo FLuc -1%.
